High-throughput results: PubChem BioAssay, National Center for Advancing Translational Sciences (NCATS)
Rows were chosen to be rich in hits. Some 15% of all compounds tested hit in one or more screens of this group.
12-LOX inh = blocks human arachidonate 12S-lipoxygenase; P18054; AID 1671190; 580,000 compounds, 1.1% hits; purified 12hLO, xylenol orange hydroperoxide absorbance; Potency, µM (titrated, usually from 108 µM), for the others: at the top dose activity change, negative = inhibition, usual class: inhibitors
Target sequence (P18054 whole entry, looked up): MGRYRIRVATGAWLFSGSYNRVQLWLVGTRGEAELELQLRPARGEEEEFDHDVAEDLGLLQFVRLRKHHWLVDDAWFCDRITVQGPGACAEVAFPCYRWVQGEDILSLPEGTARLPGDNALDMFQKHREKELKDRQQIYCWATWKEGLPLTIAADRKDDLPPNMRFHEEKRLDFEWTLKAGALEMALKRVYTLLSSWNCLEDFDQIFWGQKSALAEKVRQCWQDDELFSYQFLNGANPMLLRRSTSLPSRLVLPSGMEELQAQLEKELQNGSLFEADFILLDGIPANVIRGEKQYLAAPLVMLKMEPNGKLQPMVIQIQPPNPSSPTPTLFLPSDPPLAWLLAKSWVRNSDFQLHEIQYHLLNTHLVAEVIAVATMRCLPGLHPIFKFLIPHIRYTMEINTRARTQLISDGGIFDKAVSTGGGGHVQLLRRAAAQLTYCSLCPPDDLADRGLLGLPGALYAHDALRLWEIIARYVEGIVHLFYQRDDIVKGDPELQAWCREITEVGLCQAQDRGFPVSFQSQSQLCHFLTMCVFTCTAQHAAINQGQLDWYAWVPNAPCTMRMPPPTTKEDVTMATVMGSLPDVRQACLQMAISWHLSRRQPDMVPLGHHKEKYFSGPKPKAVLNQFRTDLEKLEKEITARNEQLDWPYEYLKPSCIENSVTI
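Purified human 12hLO at 150 nM in 25 mM Hepes, 0.01% Triton X-100, pH 7.0, preincubated 15 min at room temperature with compound. Reaction started with 40 uM arachidonic acid, 30 min at room temperature. Hydroperoxide measured by Fe-xylenol orange, 573/405 nm absorbance ratio.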
DT40 TDP1 CPT = growth inhibition of DT40 Tdp1-/-;hTDP1 cells with camptothecin (screen for TDP1 inhibitors); chicken DT40 Tdp1-/-;hTDP1 cells + 20 nM CPT, ATP luminescence, 48 h; Potency, µM (doses to about 46.2 µM), inactives show top-dose activity change, negative = growth inhibition, most hits filed as inhibitors; 420,000 compounds, 12% hits; further: nearly all actives have a fitted effect of over 55% in size
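Chicken DT40 Tdp1-/- cells stably complemented with human TDP1 were seeded at 400 cells/well in medium containing 20 nM camptothecin, exposed to pin-transferred compounds, and grown at 37 °C for at least 48 hr. Viability was read as ATP luminescence.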
RORgamma inh = ROR gamma (mouse) transcription inhibition. P51450. Drosophila S2 Gal4-RORgamma UAS-luciferase reporter, 20 h. Potency, µM (doses to about 53.6 µM), without a hit: at the top dose activity change, negative = inhibition, usual class: inhibitors. 310,000 compounds, 5.4% hits. AID 2551; further: nearly all actives have a fitted effect of over 60% in size
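ROR gamma transcriptional activity was tracked as Gal4-UAS luciferase output in stably transfected Drosophila Schneider cells, with compound added 1 hr before 700 uM copper sulfate induction and a 20 hr ambient-temperature incubation.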
ELG1 DNA repair = blocks ELG1-dependent DNA repair in HEK293T cells; HEK293T ELG1-luciferase reporter, luminescence, 16 h; DNA damage induced by 5-fluorouridine; Potency, µM (highest dose often 46.1 µM), inactives show at the highest dose activity change, negative = inhibition, most hits filed as inhibitors; 330,000 compounds, 2.3% hits; AID 504467; further: nearly all actives have a fitted effect of over 55% in size
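HEK293T cells expressing luciferase-tagged ELG1 (2,000/well) received 5-Fluorouridine plus compound or DMSO for 16 hr at 37 °C. Luciferase was read by ONE-Glo luminescence after 30 min at room temperature.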
VP16 counter = Gal4-VP16 reporter inhibition counter-screen. Potency, µM (titrated, usually from 53.6 µM), inactives show at the top dose activity, negative = inhibition, actives largely listed as inhibitors. 310,000 compounds, 3.5% hits. Drosophila S2 Gal4-VP16 UAS-luciferase, luminescence, 20 h. AID 2546;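 further: Gal4-VP16 expression switched on by copper sulfate through the metallothionein promoter; nearly all actives have a fitted effect of over 50% in size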
TDP1 cell noCPT = qHTS for Inhibitors of human tyrosyl-DNA phosphodiesterase 1 (TDP1): qHTS in cells in absence of CPT; DT40 Tdp1-/- hTDP1 cells, no CPT, ATP luminescence, 48 h; Potency, µM (doses to about 46.2 µM), without a hit: top-dose activity change, negative = growth inhibition, usual class: inhibitors; 420,000 compounds, 15% hits; further: nearly all actives have a fitted effect of over 55% in size
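Luminescent ATP content (CellTiter-Glo) served as the growth readout. Knockout chicken DT40 cells expressing human TDP1 were exposed to compounds without camptothecin for a minimum 48 hr at 37 °C.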
Active calls of the source: *; ? = inconclusive; . = no result shown; [ ] = another dose, or the depositor's remark. The call rests on the fitted dose curve; in most records, active means well fitted curve in the direction sought with a large enough effect; inconclusive means small, poorly fitted or top-dose-only effect, or another doubt; inactive means no such curve, though single readings can be large; an effect the other way counts as inactive or inconclusive. On the % scale 0 is the no-effect control and ±100 the full control effect; potency means the concentration at half of the fitted maximal effect.

SMILES	12-LOX inh	DT40 TDP1 CPT	RORgamma inh	ELG1 DNA repair	VP16 counter	TDP1 cell noCPT
COc1ccc(CNC(=O)c2nn(Cc3ccccc3)c(=O)c3ccccc23)cc1	-7%	.	.	.	.	.
CC(C)COCCCNC(=O)c1cc(-c2ccncc2)nc2ccccc12	41%	.	.	.	.	.
Cc1ccc(C(OCC(O)CNC(CO)C(O)c2ccc([N+](=O)[O-])cc2)c2ccccc2)cc1 (stereo not given)	?	?	0%	26%	-4%	15µM*
Cc1cc(C)nc(SCC(=O)c2ccc3c(c2)OCCO3)n1	2%[57.4 µM]	?	1%	-2%	9%	?
Cc1ccc(NC(=O)c2ncoc2-c2ccco2)c(Cl)c1	-20%	.	.	.	.	.
Cc1ccc(C)c(N2CCN(CCCNC(=O)c3ccc4nc(CCc5ccccc5)oc4c3)CC2)c1	?	3.7µM*	.	.	.	4.1µM*
COc1cccc(C=C(C(C)=O)C(=O)c2ccccc2)c1	-10%	21µM*	.	.	.	15µM*
Cc1ccc2nc(C(=O)N3CCN(c4cccc(Cl)c4)CC3)cn2c1	17%	.	.	.	.	.
CC(C)C(=O)Oc1ccc2c(-c3cc4ccccc4oc3=O)cc(=O)oc2c1	3%	.	.	.	.	.
Cn1c(N)c(-c2csc(NC3CC3)n2)c(=O)n(C)c1=O	7.9µM*	.	.	.	.	.
CN(CC(=O)NCc1ccco1)C(=O)c1ccc(S(=O)(=O)Nc2ccccc2)cc1	-12%	.	.	.	.	.
O=C(c1ccco1)N(CC1CCCO1)c1nc(-c2ccccc2)cs1 (stereo not given)	-14%	?	4%	?	6%	23µM*
CC1=NN(C(=O)c2ccccc2C)C(O)(c2ccc(Cl)cc2)C1 (stereo not given)	7%	?	6.3µM*	-6%	7.9µM*	?
CCSc1nc2cn(CC)nc2c(=O)n1Cc1ccc(C)cc1	-6%	.	.	.	.	.
COC(=O)COc1c(Cl)cc(Cl)c2ccc(C)nc12	-1%	-5%	?	?	22µM*	0%
O=C(c1ccccc1)N(Cc1ccco1)C1CC1	-7%	.	.	.	.	.
CCCCN(C(=O)Cc1ccc(S(=O)(=O)N2CCOCC2)s1)c1ccccc1	2%	?	.	-6%	.	21µM*
NCC(c1ccc(Cl)cc1Cl)c1c[nH]c2ccccc12 (stereo not given)	?	18µM*	-8%	-11%	-8%	23µM*
O=[N+]([O-])c1cccc(-n2nc(-c3ccccc3)c3cnc4cc(C(F)(F)F)ccc4c32)c1	-17%	.	.	.	.	.
Cc1sc2ncnc(SCC(=O)c3ccc(O)cc3O)c2c1C	-20%	?	13µM*	2%	?	?
CSc1ccc(/C=C(\C#N)C(=O)Nc2ccc(C)cc2)cc1	-18%	.	.	.	.	.
CNC(=O)c1cccn1-c1ccsc1C(=O)OC	1%	?	20%	4%	2%	18µM*
CN(CC(=O)NC(=O)NC1CCCC1)c1ccccc1	-7%	.	.	.	.	.
CC(C)Oc1ccc(CNC(=O)c2ccc3c(c2)N(Cc2ccc(F)cc2)CCS3)cc1	-21%	10µM*	.	.	.	7.3µM*
COc1ccc(/C=C2\C(=O)c3ccccc3OC2c2ccccc2)cc1 (stereo not given)	5%	?	44%	23µM*	17%	?
SMILES	12-LOX inh	DT40 TDP1 CPT	RORgamma inh	ELG1 DNA repair	VP16 counter	TDP1 cell noCPT
CCCCCOc1ccc(NC(=O)c2cc(SC)ccc2Cl)cc1	17%	23µM*	20%	-19%	?	13µM*
CC(=O)C1=CCC(c2ccc(Cl)c(Cl)c2)N(S(=O)(=O)c2ccc(C)cc2)C1 (stereo not given)	-10%	?	.	.	.	15µM*
CCCOc1cccc(-c2cc(C(=O)N/N=C/c3ccccn3)c3ccccc3n2)c1	492%	12µM*	1µM*	12%	1.3µM*	9.2µM*
CCOC(=O)c1[nH]c2ccc(Br)cc2c1NC(=O)CCN1CCCC(C)C1 (stereo not given)	.	.	2%	-3%	-15%	.
Cc1ccsc1C(=O)N1CCCC(n2cc(-c3nc(C4CC4)no3)nn2)C1 (stereo not given)	-7%	.	.	.	.	.
CC(=O)N1c2c(cc(Br)cc2S(=O)(=O)N2CCN(c3cc(C)ccc3C)CC2)CC1C (stereo not given)	-7%	16µM*	.	.	.	15µM*
COc1cc(COc2cc(N)c(Cl)cc2C(=O)CCC2CCN(CCNS(C)(=O)=O)CC2)cc(OC)c1	-28%	27µM*	16µM*	.	16µM*	16µM*
C/C(=N/Nc1nc(C)cc(-c2ccccc2)n1)c1ccco1	-7%	21µM*	5µM*	-26%	18µM*	?
Cc1ccc2oc(C(=O)Nc3cccc(-c4nc5ccccc5s4)c3)c(C)c2c1	-20%	?	.	.	.	?
COC(=O)c1sccc1NC(=O)c1c(F)c(F)c(F)c(F)c1F	84%	?	.	.	.	?
COc1ccc(CN(C(=O)Nc2ccccc2)c2ccccn2)cc1OC	0%	3%	.	.	.	-18%
Cc1nc(Nc2nc3ccccc3o2)ncc1C(=O)Nc1ccccc1C(F)(F)F	51%	.	.	.	.	.
CNc1nc(Nc2ccccc2C)c2cnn(-c3ccccc3)c2n1	3%	.	.	.	.	.
CC(CC(=O)Nc1ccc2c(c1)c(=O)n(C)n2Cc1ccc(F)cc1)c1ccccc1 (stereo not given)	-9%	21µM*	.	.	.	21µM*
CCOc1ccc(CNc2ccc3c(c2)ncn3C(C)(C)C)cc1	-15%	?	?	?	-4%	21µM*
COc1ccc(S(=O)(=O)N2CCN(Cc3nc4ccc(C)cc4o3)CC2)cc1Cl	-18%	18µM*	.	.	.	?
O=C(Cn1cnc2ccc(Br)cc2c1=O)N1CCCC1c1ccc2c(c1)OCCCO2 (stereo not given)	-13%	.	.	.	.	.
Cc1ccc(S(=O)(=O)N2CCCOC2CNC(=O)C(=O)NCCc2c[nH]c3ccccc23)cc1 (stereo not given)	7%	15µM*	?	23µM*	-24%	18µM*
